L3MBTL1 inh = L3MBTL1 (human) inhibition; AlphaScreen L3MBTL1–H3K9me1 peptide binding; AID 485360; hit rate 0.66% among 230,000; Potency, µM (series often up to 57.1 µM), actives largely listed as inhibitors; note: nearly all actives have a fitted effect of over 60% in size
Target sequence (Q9Y468 whole entry, looked up): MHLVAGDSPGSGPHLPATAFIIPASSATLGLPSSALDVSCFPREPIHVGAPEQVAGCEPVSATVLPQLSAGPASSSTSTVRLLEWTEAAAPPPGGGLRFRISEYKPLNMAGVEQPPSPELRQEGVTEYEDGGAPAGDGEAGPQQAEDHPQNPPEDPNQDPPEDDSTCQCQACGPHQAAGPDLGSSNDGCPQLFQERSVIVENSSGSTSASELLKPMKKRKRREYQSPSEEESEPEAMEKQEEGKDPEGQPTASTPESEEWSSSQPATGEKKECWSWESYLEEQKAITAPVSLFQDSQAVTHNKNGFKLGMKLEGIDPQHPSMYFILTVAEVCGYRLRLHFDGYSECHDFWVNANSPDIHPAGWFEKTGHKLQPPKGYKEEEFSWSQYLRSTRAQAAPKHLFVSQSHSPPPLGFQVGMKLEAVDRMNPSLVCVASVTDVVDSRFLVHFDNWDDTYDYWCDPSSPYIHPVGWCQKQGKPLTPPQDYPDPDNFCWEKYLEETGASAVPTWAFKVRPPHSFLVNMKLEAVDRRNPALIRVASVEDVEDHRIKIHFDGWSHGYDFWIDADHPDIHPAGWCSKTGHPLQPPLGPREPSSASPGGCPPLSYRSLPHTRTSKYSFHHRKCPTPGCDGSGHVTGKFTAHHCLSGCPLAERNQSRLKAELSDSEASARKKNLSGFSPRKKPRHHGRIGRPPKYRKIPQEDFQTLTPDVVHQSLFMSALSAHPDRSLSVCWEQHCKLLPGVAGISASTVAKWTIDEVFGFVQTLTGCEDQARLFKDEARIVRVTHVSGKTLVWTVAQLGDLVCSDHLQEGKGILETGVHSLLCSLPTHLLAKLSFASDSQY
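Displacement of a biotinylated histone H3(1-15) peptide monomethylated at Lys9 (75 nM) from L3MBTL1 (50 nM) was measured by AlphaScreen after a 30 min room-temperature compound incubation; cefsulodin titration served as intraplate control.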
RECQ1 inh = inhibitors of human RECQ1 DNA helicase; P46063; RECQ1 DNA unwinding, red fluorescence kinetic read; Potency, µM (top dose mostly 57.3 µM), actives largely listed as inhibitors; hit rate 0.54% among 240,000; AID 2549; note: nearly all actives have a fitted effect of over 30% in size
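RECQ1T1 50 nM; forked duplex (20 bp + 30-nt ss tails) 200 nM, ATP 2 mM final; pH 8.0, 2 mM MgCl2, 2.5 ug/ml poly(dI-dC); 15 min compound preincubation; discontinuous kinetic read over 2 h at RT.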
BLM helicase inh = blocks DNA unwinding by human BLM helicase; P54132; recombinant BLM DNA unwinding, fluorescence dequenching; Potency, µM (top dose mostly 56.1 µM), most hits filed as inhibitors; hit rate 0.2% among 350,000; AID 2528; note: nearly all actives have a fitted effect of over 35% in size
WRN inhibitor = inhibitors of human WRN helicase; Potency, µM (highest dose often 114 µM), most hits filed as inhibitors; Q14191; WRN helicase unwinding, fluorescent forked duplex, kinetic; hit rate 0.46% among 360,000; note: nearly all actives have a fitted effect of over 55% in size
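Primary qHTS, 1536-well format. 20 nM WRN + compound, 15 min RT; start with 100 nM forked fluorophore/quencher duplex, 2 mM ATP (final); kinetic read ex 525/em 598 nm.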
FEN1 inhibitor = inhibitors of human flap endonuclease 1 | P39748 | Recombinant FEN1 flap cleavage, fluorescence, 15 min | Potency, µM (titrated, usually from 114 µM), most hits filed as inhibitors | hit rate 0.35% among 390,000; note: nearly all actives have a fitted effect of over 65% in size
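Read-out was taken twice, immediately and after 15 min, following addition of 50 nM substrate to 10 nM FEN1 that had sat with test compound for 15 min at room temperature. Curves came from a four-parameter Hill model.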
Numbers stand for hits; i = inactive; ? = inconclusive; nt = not tested or not shown; ! = not active in a repeat; [ ] = remark or other dose. Hits are enriched below; roughly 0.99% of the tested compounds scored in any of these assays. Calls come from the whole dose curve; as a rule, active = well fitted curve in the direction sought with a large enough effect; inconclusive = small, poorly fitted or top-dose-only effect, or another doubt; inactive = no such curve, though single readings can be large; an effect the other way counts as inactive or inconclusive.

SMILES	L3MBTL1 inh	RECQ1 inh	BLM helicase inh	WRN inhibitor	FEN1 inhibitor
Oc1cc(-c2cccnc2)cc2cccnc12	7.94µM	nt	nt	nt	i
Cc1nnc(SCC(=O)N(Cc2ccccc2)C(C)(C)C)[nH]c1=O	i	i	i	i	i
CCCNC(=O)c1ccccc1NC(=O)c1ccc2c(=O)n3c(nc2c1)CCC3	i	nt	nt	i	i
COc1ccc(/C=N/Nc2cc(C)nc3ccccc23)cc1	i	nt	i	?	39.8µM
CCSc1nnc(-c2cccnc2)n1-c1ccc(C)c(Cl)c1	nt	i	i	i	i
OCCN1CCN(c2cc(-c3ccccc3)c3ccccc3n2)CC1	i	i	i	79.4µM	i
CN(C)CCCN1C(=O)c2cccc3c(Br)ccc(c23)C1=O	nt	i	i	i	18µM
O=C(NCCC1=CCCCC1)C1CC(=O)N(C2CCCCC2)C1 (centres undefined)	i	i	i	i	i
O=C(/C=C\c1ccco1)Nc1cc([N+](=O)[O-])ccc1F	i	i	i	i	i
O=C1C2C3C=CC(C3)C2C(=O)N1CNc1ccc(O)cc1 (centres undefined)	?	?	25.1µM	nt	nt
Cc1ccc(S(=O)(=O)N2CCOCC2)cc1NC(=O)COC(=O)/C=C/c1ccc(F)cc1	i	nt	nt	i	i
COc1ccc(Nc2nc(-c3c(C)nc4ncccn34)cs2)cc1	?	i	i	i	?
Oc1ccccc1C=NNC(=S)NC1CC2C=CC1C2 (centres undefined)	nt	nt	nt	i	nt
CN1/C(=C\C=N\O)C(C)(C)c2ccccc21	i	i	i	i	i
O=C(O)COc1ccc(/C=N/n2c(COc3ccccc3)nc3ccccc3c2=O)cc1	i	i	i	i	i
Cc1cc(C(=O)CCl)c(C)n1-c1ccon1	i	i	i	i	i
O=c1c2ccccc2[nH]c2ccc(O)cc12	nt	nt	i	50µM	?
Cc1ccc(S(=O)(=O)N2CCCCC2)cc1C(=O)NC1CC(C)(C)NC(C)(C)C1	i	nt	nt	i	i
O=C(CN1CCN(Cc2ccccc2)CC1)N/N=C\C=C/c1ccco1	i	i	i	i	i
O=c1[nH]c(=O)n(Cc2ccccc2)c2nc(-c3ccco3)cc(C(F)(F)F)c12	i	i	i	i	i
CCOc1ccc(NC(=O)CSc2nc3[nH]ncc3c(=O)[nH]2)cc1	i	nt	nt	i	i
CNCc1ccccc1Sc1cc(O)ccc1O	i	?	i	32µM	?
O=C(O)C(c1ccccc1)N1C(=O)/C(=C\c2ccc(-c3ccccc3Cl)o2)SC1=S (centres undefined)	nt	nt	?	50µM	50µM
CC(C)C[C@@H](CC(=O)N[C@@H](CCCN)CC(=O)N[C@@H]1CCCC[C@H]1C(=O)N[C@H](CC(=O)N[C@@H](CCC(=O)O)CC(=O)O)Cc1ccccc1)NC(=O)[C@@H]1CNCC[C@H]1N	nt	i	i	nt	nt
NCCCS(=O)(=O)O	i	i	i	i	i
SMILES	L3MBTL1 inh	RECQ1 inh	BLM helicase inh	WRN inhibitor	FEN1 inhibitor
Cc1ccc(C)c(N2CCN(C(=O)c3ccc4nc(-c5ccco5)c(-c5ccco5)nc4c3)CC2)c1	i	i	?	i	i
Cc1ccc(OCC(=O)Nc2ccc(Cl)cc2)c([N+](=O)[O-])n1	i	nt	nt	i	i
Cc1cc(/C=N/NC(=O)C(O)(c2ccccc2)c2ccccc2)c(C)n1-c1cccc(C(=O)O)c1	?	i	10µM	?	?
O=C(Nc1ccc(Cc2ccncc2)cc1)c1ccc([N+](=O)[O-])o1	nt	nt	i	i	i
O=C1C=CC(=O)N1c1ccc2c(c1)C(NC(=O)C(F)(F)F)c1ccccc1-2 (centres undefined)	nt	nt	nt	56.2µM	i
CCOc1ccccc1NS(=O)(=O)c1cc2[nH]c(=O)c(=O)[nH]c2cc1C	nt	nt	i	nt	i
O=C(OC[C@H]1O[C@@H](OC(=O)c2cc(O)c(O)c(OC(=O)c3cc(O)c(O)c(O)c3)c2)[C@H](OC(=O)c2cc(O)c(O)c(OC(=O)c3cc(O)c(O)c(O)c3)c2)[C@@H](OC(=O)c2cc(O)c(O)c(OC(=O)c3cc(O)c(O)c(O)c3)c2)[C@@H]1OC(=O)c1cc(O)c(O)c(OC(=O)c2cc(O)c(O)c(O)c2)c1)c1cc(O)c(O)c(OC(=O)c2cc(O)c(O)c(O)c2)c1	0.1µM	nt	nt	nt	i
CCN(CC)CCC(C)OC(c1ccccc1)c1ccccc1 (centres undefined)	nt	i	i	i	i
CNc1ccc(O)cc1	nt	31.6µM	nt	nt	nt
O=c1oc2cc(O)ccc2c2oc3cc(O)ccc3c12	i	32µM	?	?	40µM
O=C(Nc1ccc2nc(-c3ccco3)c(-c3ccco3)nc2c1)N1CCCCCC1	3.55µM	5.62µM	5.62µM	12.6µM	50.1µM
COc1ccc(N(CC(=O)NCCSCc2ccco2)S(=O)(=O)c2ccccc2)cc1	i	i	i	i	i
Nc1nc(-c2ccccc2)c(N=Nc2cccc3ccccc23)s1	17.8µM	35.5µM	i	i	i
COC(=O)/C(=C\c1ccc([N+](=O)[O-])o1)NC(=O)c1ccccc1	nt	i	i	i	i
Nc1nc(-c2ccccc2)c(N=Nc2ccccc2Cl)s1	28.2µM	i	i	i	?
C=CC[n+]1c(/C=C2\C=Cc3cc(C)ccc3N2CC)ccc2ccccc21	?	i	i	50.1µM	39.8µM
CCOc1cc2c(C#N)c(N3CCCCC3)nc(N)c2c(N)n1	nt	i	28.2µM	i	i
COc1ccc(C(=O)Nc2nnc(Cc3cccs3)s2)cc1OC	i	i	i	i	i
NC(=O)C(=CNc1nc(-c2ccc(Cl)c(Cl)c2)cs1)C(N)=O	i	3.55µM	?	nt	nt
COC(=O)[C@]1(Cc2ccccc2)N[C@H](CN(C)C(=O)Nc2ccccc2)[C@@H]2C(=O)N(C)C(=O)[C@@H]21	i	nt	nt	i	i
CC(/C=N/n1c(-c2cc(C)[nH]n2)n[nH]c1=S)=C\c1ccco1	?	25.1µM	i	?	?
C[N+]1=C(/C=C/Nc2ccccc2Cl)C(C)(C)c2ccccc21	i	?	i	i	i
CCCCc1ccc(C2C(C#N)=C(N)SC(N)=C2C#N)s1	i	22µM	i	nt	nt
CCc1ccc2nc(N(CCCN(C)C)C(=O)c3ccc(S(=O)(=O)N(C)C4CCCCC4)cc3)sc2c1	nt	nt	i	i	79µM
CCCCn1cnc2c(Sc3c([N+](=O)[O-])ncn3C)nc(N)nc21	nt	nt	nt	i	i
SMILES	L3MBTL1 inh	RECQ1 inh	BLM helicase inh	WRN inhibitor	FEN1 inhibitor
CN(C)CCCN(C(=O)c1ccc(S(=O)(=O)N(C)C2CCCCC2)cc1)c1nc2ccc(F)cc2s1	nt	nt	i	i	?
CC1(C)c2ccccc2N2CC(=O)N(CC(N)=O)C21C (centres undefined)	nt	31.6µM	i	56.2µM	79.4µM
CC(=O)n1cc(-c2ccncc2)c2ccccc21	i	i	i	i	i
O=C(N=C1SCC(=O)N1c1ccccc1)c1ccco1	nt	i	i	i	i
O=C(c1cccn(Cc2cccc(Cl)c2)c1=O)N1CCOCC1	i	i	i	i	i
O=C(Cn1nnc(-c2ccccc2)n1)N/N=C/c1cc([N+](=O)[O-])ccc1O	?	i	i	i	i
COc1ccccc1-c1cc(NC=O)c2ncc(-c3ccc(F)cc3)n2c1	nt	nt	nt	i	nt
Cc1ccc(O)c(NC(=O)CSc2n[nH]c(-c3ccccc3)n2)c1	nt	nt	i	i	i
O=C1C(=Cc2cn(-c3ccccc3)nc2-c2ccc(OCc3ccccc3F)cc2)SC(=S)N1CCS(=O)(=O)O	nt	nt	nt	31.6µM	nt
CCOc1cc(/C=C2\C(=O)N(CCc3ccc(OC)c(OC)c3)C(C)=C2C(=O)OC)ccc1O	i	i	i	79.4µM	i
O=Cc1ccc(O)c2ncccc12	4µM	i	i	i	?
O=C(Nc1cccc(C(=O)Nc2ccc(S(=O)(=O)O)c3cc(S(=O)(=O)O)cc(S(=O)(=O)O)c23)c1)Nc1cccc(C(=O)Nc2ccc(S(=O)(=O)O)c3cc(S(=O)(=O)O)cc(S(=O)(=O)O)c23)c1	nt	22.4µM!	i	nt	1µM
CN(C)C(=O)NC1c2ccccc2-c2ccccc21	nt	nt	i	i	i

Assay outcomes (PubChem BioAssay)
